Among the data in PubChem BioAssay (EPA / NIEHS) are outcome and AC50 values, retold here.

Activity calls are given as the source filed them. The calls were made as follows: active = hit-call score of the fitted dose curve at least 0.9, where 1 is the maximum; inactive = score below 0.9.

The nature of the first assay: ATG_PPRE_CIS: Attagene CIS-FACTORIAL HepG2 Assay for human Peroxisome Proliferator-activated Response Element (PPRE) (AID 2282958). The following applies: HepG2 PPRE cis-element reporter, Attagene transcription factor profiling; actives raise or lower the signal. The procedure, abridged: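 Endogenous PPRE-driven transcription is measured in HepG2 cells carrying transfected multi-reporter constructs. Reporter transcripts are quantified by RT-PCR, HpaI digestion and capillary electrophoresis 24 h after dosing. DMSO baseline, bidirectional fit.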
Consider `CCOP(=S)(Oc1ccc([N+](=O)[O-])cc1)c1ccccc1` (stereo not given), for which the molecule was called inactive.
Turning to `CCCCN(CCCC)SN(C)C(=O)Oc1cccc2c1OC(C)(C)C2`, the result was inactive.
Still for that read-out and setting: in the case of `Cc1cccc(N)c1` it was “inactive”.
Turning to `CCCCOCCOP(=O)(OCCOCCCC)OCCOCCCC`, the result was inactive.
The same measure, in the same setting: in the case of `CN(C)C(=O)Cl` it was “inactive”; in that of `O=C(O)C(Cl)Cl`, “inactive”.
Still for that read-out and setting: with `CCOS(=O)(=O)OCC` the entry was “inactive”; with `OCC1CO1` (stereo not given), “inactive”.
On the same count and under the same terms, in the case of `CSC(C)(C)C=NO` it was “inactive”; in that of `CCCCCCCc1ccc(O)cc1`, “inactive”; in that of `Nc1cc2c3c(c1)C(c1ccccc1)=N[C@@H](NC(=O)c1cccnc1)C(=O)N3CC2`, “inactive”.
Regarding `Nc1ccc(Cl)cc1`, the result was inactive.
The same measure, in the same setting: with `CC(Cl)(Cl)C(=O)O` the entry was “inactive”.
Regarding `CCOP(=S)(OCC)SCS(=O)(=O)CC`, the molecule was called inactive.
As to `CCOC(=O)c1ccccc1C(=O)OCC`, the call was inactive.
Same read-out and setting: with `CCC1(c2ccccc2)C(=O)N=C(O)NC1=O` (stereo not given) the entry was “inactive”; with `O=C(CBr)OCc1ccccc1`, “inactive”; with `O=[N+]([O-])c1ccccc1`, “inactive”.
The same measure, in the same setting: in the case of `CCCCc1ccc(O)cc1` it was “inactive”.
Same read-out and setting: with `COCCOCCO` the entry was “inactive”.
Consider `[N-]=[N+]=[N-]`, for which the molecule was called inactive.
Same read-out and setting: in the case of `ClC(Cl)c1ccccc1` it was “inactive”.
Turning to `Nc1ccc(Sc2ccc(N)cc2)cc1`, the AC50 (in general, the concentration at which the activity in the assay is half-maximal) was 51.2 µM (active).
On to `CCCN(CCC)c1c([N+](=O)[O-])cc(C(C)C)cc1[N+](=O)[O-]`, for which the call was inactive.
On to `CC1=C(C(=O)Nc2ccccc2)S(=O)(=O)CCO1`, for which the call was inactive.
As to `NNC(N)=S`, the call was inactive.
The same measure, in the same setting: with `c1cc2c3c(cccc3c1)CC2` the entry was “inactive”; with `c1ccc2c(c1)Nc1ccccc1S2`, “inactive”.
The same measure, in the same setting: with `Cc1ccc([N+](=O)[O-])cc1C` the entry was “inactive”.

A further assay in a line: ATG_RORE_CIS: Attagene CIS-FACTORIAL HepG2 Assay for human RAR-related Orphan Receptor Element (RORE) (AID 2282959). The following applies: HepG2 Attagene cis-factorial RORE reporter, mRNA; actives raise or lower the signal. The procedure, abridged: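 RORE reporter transcripts reflecting endogenous factor activity were read after 24 h compound exposure of transfected HepG2 cells, using reverse transcription, PCR, fluorescent labelling and capillary electrophoresis sizing. Gain or loss fitted against DMSO.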
`CCCCN(CCCC)SN(C)C(=O)Oc1cccc2c1OC(C)(C)C2`: the outcome was inactive.
`Nc1ccc2ccccc2c1`: the molecule was called inactive.
The same measure, in the same setting: in the case of `O=C(O)C1C(C(=O)O)C2(Cl)C(Cl)=C(Cl)C1(Cl)C2(Cl)Cl` (stereo not given) it was “inactive”; in that of `Cc1cccc(N)c1`, “inactive”; in that of `CCCCOCCOP(=O)(OCCOCCCC)OCCOCCCC`, “inactive”.
Still for that read-out and setting: in the case of `CN(C)C(=O)Cl` it was “inactive”; in that of `O=C(O)C(Cl)Cl`, “inactive”.
On the same count and under the same terms, with `CCOS(=O)(=O)OCC` the entry was “inactive”; with `OCC1CO1` (stereo not given), “inactive”; with `CCCCN(CCCC)N=O`, “inactive”.
As for `Nc1cc2c3c(c1)C(c1ccccc1)=N[C@@H](NC(=O)c1cccnc1)C(=O)N3CC2`, the half-maximal activity concentration (AC50) is 17.5 µM (active).
For the molecule `Nc1ccc(Cl)cc1`, the call was inactive.
Still for that read-out and setting: in the case of `CCC1(c2ccccc2)C(=O)N=C(O)NC1=O` (stereo not given) it was “inactive”; in that of `Cc1ccc(O)cc1C`, “inactive”; in that of `c1ccc(OP(Oc2ccccc2)Oc2ccccc2)cc1`, “inactive”.
Still for that read-out and setting: with `O=[N+]([O-])c1ccccc1` the entry was “inactive”.
Still for that read-out and setting: in the case of `COCCOCCO` it was “inactive”; in that of `ClC(Cl)c1ccccc1`, “inactive”; in that of `CCCN(CCC)c1c([N+](=O)[O-])cc(C(C)C)cc1[N+](=O)[O-]`, “inactive”.
Turning to `c1cc2c3c(cccc3c1)CC2`, the outcome was inactive.
Still for that read-out and setting: with `Cc1ccc([N+](=O)[O-])cc1C` the entry was “inactive”; with `CC(C)(C)c1ccc(O)cc1`, “inactive”.

A short description of another assay: ATG_Sox_CIS: Attagene CIS-FACTORIAL HepG2 Assay for human SRY-box transcription factor (SOX) (AID 2282960). As to conditions: HepG2 Attagene cis-factorial SOX reporter, mRNA; actives raise or lower the signal. In a few lines:
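Reporter transcripts, measured by RT-PCR and capillary electrophoresis of labelled fragments, report endogenous SOX transcription factor activity. Transiently transfected human HepG2 cells receive chemical for 24 h; changes in either direction are fitted relative to DMSO.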
For the molecule `ClC(Cl)(Cl)c1ccccc1`, the molecule was called inactive.
Turning to `CCOP(=S)(Oc1ccc([N+](=O)[O-])cc1)c1ccccc1` (stereo not given), the result was inactive.
The same measure, in the same setting: in the case of `CCCCN(CCCC)SN(C)C(=O)Oc1cccc2c1OC(C)(C)C2` it was “inactive”.
The same measure, in the same setting: with `Nc1ccc2ccccc2c1` the entry was “inactive”; with `O=C(O)C1C(C(=O)O)C2(Cl)C(Cl)=C(Cl)C1(Cl)C2(Cl)Cl` (stereo not given), “inactive”.
Still for that read-out and setting: with `Cc1cccc(N)c1` the entry was “inactive”; with `CCCCOCCOP(=O)(OCCOCCCC)OCCOCCCC`, “inactive”; with `CN(C)C(=O)Cl`, “inactive”.
For the molecule `O=C(O)C(Cl)Cl`, the outcome was inactive.
Same read-out and setting: in the case of `CCOS(=O)(=O)OCC` it was “inactive”.
Still for that read-out and setting: in the case of `OCC1CO1` (stereo not given) it was “inactive”.
On the same count and under the same terms, in the case of `CCCCN(CCCC)N=O` it was “inactive”.
As to `CSC(C)(C)C=NO`, the call was inactive.
On the same count and under the same terms, with `CCCCCCCc1ccc(O)cc1` the entry was “inactive”.
For `CCN(CC)c1ccccc1`, the outcome was inactive.
The same measure, in the same setting: in the case of `Nc1cc2c3c(c1)C(c1ccccc1)=N[C@@H](NC(=O)c1cccnc1)C(=O)N3CC2` it was “inactive”.
On the same count and under the same terms, in the case of `O=C(O)CF` it was “inactive”; in that of `Nc1ccc(Cl)cc1`, “inactive”; in that of `CC(Cl)(Cl)C(=O)O`, “inactive”.
The same measure, in the same setting: in the case of `CCOP(=S)(OCC)SCS(=O)(=O)CC` it was “inactive”.
`CCOC(=O)c1ccccc1C(=O)OCC`: the molecule was called inactive.
As for `CCC1(c2ccccc2)C(=O)N=C(O)NC1=O` (stereo not given), the outcome was inactive.
Same read-out and setting: with `O=C(CBr)OCc1ccccc1` the entry was “inactive”; with `Cc1ccc(O)cc1C`, “inactive”.
The same measure, in the same setting: in the case of `c1ccc(OP(Oc2ccccc2)Oc2ccccc2)cc1` it was “inactive”; in that of `O=[N+]([O-])c1ccccc1`, “inactive”; in that of `CCCCc1ccc(O)cc1`, “inactive”.
On the same count and under the same terms, with `COCCOCCO` the entry was “inactive”.
Turning to `[N-]=[N+]=[N-]`, the call was inactive.
The same measure, in the same setting: with `ClC(Cl)c1ccccc1` the entry was “inactive”; with `Nc1ccc(Sc2ccc(N)cc2)cc1`, “inactive”.
Still for that read-out and setting: with `CCCN(CCC)c1c([N+](=O)[O-])cc(C(C)C)cc1[N+](=O)[O-]` the entry was “inactive”.
On the same count and under the same terms, with `CC1=C(C(=O)Nc2ccccc2)S(=O)(=O)CCO1` the entry was “inactive”.
With `CC(Cc1ccc(OCC(=O)O)cc1)NCC(O)c1csc(C(F)(F)F)n1` (stereo not given), the result was inactive.
Still for that read-out and setting: in the case of `NNC(N)=S` it was “inactive”; in that of `c1cc2c3c(cccc3c1)CC2`, “inactive”.
The same measure, in the same setting: with `c1ccc2c(c1)Nc1ccccc1S2` the entry was “inactive”; with `Cc1ccc([N+](=O)[O-])cc1C`, “inactive”.
Regarding `CC(C)(C)c1ccc(O)cc1`, the concentration at half-maximal activity (AC50) is 175 µM (active).
